# DAX1 inh-1 – DAX1 (NR0B1) inhibitors on StAR promoter, primary screen, cell-based, luminescence, SF-1 (NR5A1), full-length DAX-1. HEK293T StAR-luciferase reporter, SF-1/DAX-1 repression relief. inhibition, % at 6.8 µM. actives 1.1% (n = 370,000). AID 652010, 2013;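 active = inhibition above the mean over all tested compounds plus 3 SD, cut at about 3.6% in these data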;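 also: higher inhibition means more luminescence from relief of DAX-1 repression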
# hcDAF12 agonist – H. contortus DAF-12 nuclear receptor activators, primary screen, cell-based, luminescence, HEK293, lit1-tk-luc reporter; HEK293 hcDAF-12 lit1-tk-luc reporter; 0% DMSO, 100% Δ7-dafachronic acid; activation, % at 6.8 µM; actives 1.4% (n = 370,000); AID 652067, 2013;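 active = activation above the mean of all tested compounds plus 3 SD, cut at about 5.5% in these data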
# DAX1 inh-2 – DAX1 (NR0B1) inhibitors, primary screen, cell-based, HEK293, Gal4-DAX1, luciferase luminescence; HEK293 Gal4-DAX1 luciferase reporter; inhibition, % at 6.75 µM; actives 0.99% (n = 340,000); AID 504766, 2011;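 active = inhibition above the mean over all tested compounds plus 3 SD, cut at about 4.2% in these data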;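 also: inhibition shows as a rise in luminescence from relieved DAX1 repression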
# ssDAF-12 act – S. stercoralis DAF-12 nuclear receptor activators, primary screen, cell-based, luminescence, HEK293, GRIP1 co-expression, lit1-tk-luc; Nuclear hormone receptor DAF-12 (Strongyloides stercoralis); HEK293 ssDAF-12/GRIP1 lit1-tk-luc reporter; % of 3 µM dafachronic acid response; activation, % at 6.8 µM; actives 1% (n = 370,000); AID 652126, 2013;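 active = activation above the mean over all tested compounds plus 3 SD, cut at about 0.9% in these data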
# AHR activator – AHR activators, primary screen, cell-based, luminescence, luciferase reporter, human; actives 2.5% (n = 320,000); AHR-responsive luciferase reporter cells; activation, % at 5 µM; Aryl hydrocarbon receptor (Homo sapiens), P35869; AID 2796, 2010; in the data active = activation above about 47%
# hgDAF-12 ag – H. glycines DAF-12 receptor agonists, primary screen, cell-based, luminescence, HEK293, GAL4 fusion, UAS-luciferase; activation, % at 6.8 µM; AID 687014, 2013; Nuclear hormone receptor DAF-12 (Heterodera glycines), GAL4 fusion; actives 1.8% (n = 370,000); HEK293 GAL4-hgDAF12 UAS-luciferase reporter, agonist luminescence; normalized to butyrate control;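 active = activation above a cutoff set at the mean of all screened compounds plus 3 SD, cut at about 10% in these data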
# LXR ag – LXR agonists, Gal4 luciferase reporter, confirmation, counter-screen for hcDAF-12 agonist project, cell-based, luminescence, HEK293, H. contortus campaign; shares compounds with hcDAF12 agonist; HEK293 Gal4-LXR tk-luc reporter, 24 h; normalized: DMSO 0%, positive control 100%; activation, % at 6.8 µM; 3,400 tested, under 10 active;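 active = mean percent activation of the reporter above a cutoff set as the average over tested compounds plus their standard deviation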
# Target sequence (P55055 whole entry, looked up, the tested form may be a part): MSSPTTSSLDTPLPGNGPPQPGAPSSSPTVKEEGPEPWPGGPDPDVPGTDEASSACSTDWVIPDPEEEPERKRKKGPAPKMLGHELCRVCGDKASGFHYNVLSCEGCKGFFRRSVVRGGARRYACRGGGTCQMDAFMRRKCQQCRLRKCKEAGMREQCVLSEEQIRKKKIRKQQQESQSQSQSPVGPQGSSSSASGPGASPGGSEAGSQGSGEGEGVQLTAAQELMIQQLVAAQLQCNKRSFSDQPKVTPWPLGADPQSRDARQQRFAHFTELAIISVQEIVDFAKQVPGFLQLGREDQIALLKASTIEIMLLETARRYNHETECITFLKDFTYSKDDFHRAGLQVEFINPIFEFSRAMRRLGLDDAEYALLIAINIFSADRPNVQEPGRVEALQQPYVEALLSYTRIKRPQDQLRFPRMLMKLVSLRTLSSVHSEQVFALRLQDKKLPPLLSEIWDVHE
# hcDAF12 conf – H. contortus DAF-12 receptor agonists, confirmation, cell-based, luminescence, HEK293, lit1-tk-luc, triplicate; activation, % at 6.8 µM; HEK293 hcDAF-12 lit1-tk-luc reporter; % of Δ7-dafachronic acid response; shares compounds with hcDAF12 agonist; AID 743032, 2013; actives 61% (n = 3,400);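 active = mean activation across triplicate tests above the threshold derived from the earlier primary screen, cut at about 5.5% in these data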
# hgDAF12 ag – H. glycines DAF-12 receptor agonists, confirmation, cell-based, luminescence, HEK293, GAL4-LBD fusion; shares compounds with hgDAF-12 ag; HEK293 GAL4-hgDAF12 luciferase reporter, agonist mode; percent of butyrate response; activation, % at 6.8 µM; actives 80% (n = 3,300);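 active = mean activation over triplicate wells above the hit cutoff derived from the earlier primary screen, cut at about 11% in these data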
# LXR ag 2 – LXR agonists, Gal4 luciferase reporter, confirmation, counter-screen for hgDAF-12 agonist project, cell-based, luminescence, HEK293, H. glycines campaign; activation, % at 6.8 µM; 3,300 tested, under 10 active; AID 743051, 2013; 24 h; shares compounds with hgDAF-12 ag;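 active = mean activation of the triplicate above a set limit carried over from the primary screen, none filed active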
# Hits are given with their value; - = inactive; . = not tested or not shown. In the library only some 5.7% were active in any assay of this set; here they are far more common.
SMILES,DAX1 inh-1,hcDAF12 agonist,DAX1 inh-2,ssDAF-12 act,AHR activator,hgDAF-12 ag,LXR ag,hcDAF12 conf,hgDAF12 ag,LXR ag 2
O=C(Nc1ccc2ccccc2n1)c1ccccc1Br,-,16,-,3.8,-,19,-,9.5,18,-
COc1cccc(N/C=C/C(=O)c2ccc(C)cc2)c1,-,8.1,-,1.4,-,14.5,-,11.3,23.8,-
Cc1ccc(NC(=S)N2CCN(Cc3ccccc3)CC2)c(C)c1,-,-,-,-,-,-,.,.,.,.
O=c1c2ccccc2cnn1-c1ccc2ccccc2c1,-,12.8,-,1.4,-,18.1,-,6.6,16.8,-
CN(C(=O)c1cccnc1)c1nnc(-c2cnccn2)s1,-,-,-,-,-,-,.,.,.,.
Cc1csc(NC(=O)/C=C/c2ccco2)n1,-,6.6,-,-,-,13.9,-,-,13.2,-
CCCCNC(=O)CCC(=O)NNc1nc2ccccc2c2nc(-c3ccccc3)nn12,-,-,-,-,-,-,.,.,.,.
CCOc1ccc(CCNC(=O)C2CCCN(S(=O)(=O)N3CCCCC3)C2)cc1OCC (stereo not given),-,-,.,-,.,-,.,.,.,.
c1ccc(CSc2nc3ccccc3[nH]2)cc1,3.8,8.6,-,-,-,22.0,-,7.4,16.7,-
O=C(Nc1nc2ccccc2[nH]1)c1cccc(Cl)c1,-,8.2,-,-,-,16,-,5.8,17,-
CC1=C(C(=O)Nc2ccccn2)C(c2ccc(Cl)cc2)NC(=S)N1 (stereo not given),-,-,-,-,-,-,.,.,.,.
O=C(NCC1OCCCN1S(=O)(=O)c1cc(F)ccc1F)C(=O)NC1CCCCC1 (stereo not given),-,-,-,-,-,-,.,.,.,.
O=C(NC1CCCC1)c1cc(-c2ccccc2Cl)on1,-,8.0,-,-,-,14.0,-,-,16.3,-
CCOc1ccccc1N(C)C(=O)CCS(=O)(=O)c1ccc2c(c1)NC(=O)CO2,-,-,-,-,-,-,.,.,.,.
CC(C)c1ccc(/C=N/NC(=O)c2nnn(-c3nonc3N)c2CN2CCOCC2)cc1,-,-,-,-,-,-,.,.,.,.
CCc1sc(C(=O)Nc2nccs2)cc1C,-,6.7,-,0.9,-,19,-,6.7,21,-
COc1ccc2c(c1)C(c1ccc(Cl)cc1)NC(=O)C2 (stereo not given),-,-,-,-,-,-,.,.,.,.
Cc1cc(=O)[nH]c(Nc2cccc(Cl)c2C)n1,-,-,-,-,-,-,.,.,.,.
O=C(CNC(=O)c1ccccc1Cl)N/N=C/c1ccc2c(c1)OCO2,-,-,-,-,-,-,.,.,.,.
Cc1ccc(CNc2ccc3c(c2)nc(C)n3C)cc1,-,16.0,-,1.3,56.8,15.7,-,6.4,17.2,-
CCCCOc1ccc(C(=O)NCC(=O)N2CC(C)CC(C)C2)cc1 (stereo not given),-,-,-,-,-,-,.,.,.,.
O=C(CN1C(=O)CCC1=O)Nc1nc(-c2nc3ccccc3s2)cs1,4.5,7.6,-,1.2,-,16,-,-,12,-
Cc1ccc(-c2nc(N/N=C/c3cccnc3)c3ccccc3n2)cc1,-,13,-,2.9,62,14,-,12,21,-
CCCCNC(=O)CSc1nc2cc3c(cc2c(=O)n1Cc1ccco1)OCO3,-,-,-,-,-,-,.,.,.,.
Cc1nnc(SCC(=O)Nc2cc(S(=O)(=O)N3CCOCC3)ccc2C)s1,-,-,-,-,.,-,.,.,.,.
SMILES,DAX1 inh-1,hcDAF12 agonist,DAX1 inh-2,ssDAF-12 act,AHR activator,hgDAF-12 ag,LXR ag,hcDAF12 conf,hgDAF12 ag,LXR ag 2
Cc1cc(/C=C2\SC(=S)NC2=O)c(C)[nH]1,-,-,-,-,-,-,.,.,.,.
CCN(CC)CCCNC(=S)N(CCO)Cc1cc2cc3c(cc2[nH]c1=O)OCCO3,-,-,-,-,-,-,.,.,.,.
Nc1nc(NCCCN2CCOCC2)nc(Nc2cccc(F)c2)c1[N+](=O)[O-],-,-,-,-,-,-,.,.,.,.
CC1CCCN(C(=O)c2cccc(S(=O)(=O)N3CCCC3)c2)C1 (stereo not given),-,-,-,-,-,-,.,.,.,.
C/C(=N/NC(=O)c1cccs1)c1c(C)[nH]n(-c2nc3ccccc3s2)c1=O,4.0,7.7,-,-,-,17,-,-,-,-
Clc1ccc2nc(-c3ccccc3)cn2c1,-,11,-,1.9,-,18,-,9.7,18,-
O=C(NNC(=O)c1cc2ccccc2cc1O)NC1CCCCC1,-,-,-,-,.,-,.,.,.,.
Cc1ccc(CNc2nc3ccccc3n2C)cc1,-,16.3,-,3.6,-,20.7,-,16.0,20.1,-
O=C(Nc1ccccc1)Nc1cccc2cccnc12,-,9.0,-,1.8,71,15,-,8.6,17,-
COc1cc(NC(=O)C/C(C)=N/NC(=O)c2cccs2)c(OC)cc1Cl,4.0,7.9,-,-,64,15,-,-,-,-
C=CCNC(=O)c1ccc(N(Cc2ccccc2)S(C)(=O)=O)cc1,-,-,-,-,-,-,.,.,.,.
Oc1ccccc1-c1cc(-c2cccc(F)c2)n[nH]1,4.4,21,-,2.4,72,24,-,16,27,-
Brc1c(-c2ccccc2)nc2n1Cc1ccccc1-2,-,11,-,1.8,54,16,-,11,18,-
Cc1ccccc1C(=O)Nc1ccc(N2CCCC2)cc1,-,-,-,-,-,-,.,.,.,.

# Bioassay records as filed in PubChem BioAssay.
